{
  "source": "PubChem BioAssay (NCI)",
  "note": "This is part of a sample that, as a whole, favours compounds with a hit. Of some 83,000 tested, about 20% had one in any assay.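 The endpoint reported here, percent growth, reads 100 for growth as untreated, 0 for no net growth and -100 for all cells dead.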 Values without a mark were called inactive. Activity calls are given as the source filed them. How the source made its calls: active means growth percent below 10; inactive means the rest.",
  "data": [
    {"tested_on": "SR leukemia", "experiment": "NCI-60 one-dose screen, 48 h (100 = growth as untreated, 0 = no growth, -100 = all killed)", "settings": "10 µM", "values": [
      {"smiles": "CCCC1(CC(=O)O)OCCc2c1[nH]c1ccccc21", "note": "(stereo not drawn)", "growth": "84%"},
      {"smiles": "CN(C)C(=S)N/N=C\\C=N/NC(=S)N(C)C", "growth": "35.4%"},
      {"smiles": "C=C(NC(=O)C(=C)NC(=O)c1csc(C2=NC3c4csc(n4)C4NC(=O)c5csc(n5)C(C(C)(O)C(C)O)NC(=O)C5CSC(=N5)/C(=C/C)NC(=O)C(C(C)O)NC(=O)c5csc(n5)C3(CC2)NC(=O)C(C)NC(=O)C(=C)NC(=O)C(=C)NC(=O)C(C(C)C)NC2C=Cc3c(C(C)O)cc(nc3C2O)C(=O)OC4C)n1)C(N)=O", "note": "(stereo not drawn)", "growth": "5.93% (active)"},
      {"smiles": "COc1ccc2nc3ccccc3c(NCCNCC(C)O)c2c1", "note": "(stereo not drawn)", "growth": "4.1% (active)"},
      {"smiles": "CN(C)CCN1C(=O)c2cccc3cc(N)cc(c23)C1=O", "growth": "8.08% (active)"},
      {"smiles": "COc1ccc(N2C(=O)C3c4[nH]c5ccc(OCc6ccccc6)cc5c4C4CCC(C(C)C)CC4C3C2=O)cc1", "note": "(stereo not drawn)", "growth": "64.6%"},
      {"smiles": "CC(C)C[C@H](NC(=O)[C@H](Cc1cccc2ccccc12)NS(=O)(=O)c1cccc2cccnc12)B(O)O", "growth": "2.44% (active)"},
      {"smiles": "O=C(CC(C(=O)c1ccccc1)N1CCOCC1)c1ccccc1", "note": "(stereo not drawn)", "growth": "28.5%"},
      {"smiles": "NC(=O)SCC(=O)Nc1ccc(S(N)(=O)=O)cc1", "growth": "110%"},
      {"smiles": "CCCCN(CCCC)CCCCCCCCC(O)c1cc2ccccc2c2ccccc12", "note": "(stereo not drawn)", "growth": "37.6%"},
      {"smiles": "O=C(CCCCCCC(=O)Nc1cccnc1)NO", "growth": "28.6%"},
      {"smiles": "COc1ccc2nc3cc(Cl)ccc3c(NCCNCC(C)O)c2c1", "note": "(stereo not drawn)", "growth": "2.01% (active)"},
      {"smiles": "Clc1cccc(-c2nc(-c3cccs3)no2)c1", "growth": "85.7%"}
    ]}
  ]
}
